# Results as given in paper PMC7862700, “An all-to-all approach to the identification of sequence-specific readers for epigenetic DNA modifications on cytosine”.
# Key:
# Experiment in all cases: DAPPL (digital affinity profiling via proximity ligation, sequencing); 10 mM Tris-HCl pH 7.5, 50 mM NaCl, 1 mM DTT, 4% glycerol, room temperature, 30 min; GST-TFs on glutathione beads, 16-mer random dsDNA library, 0.1% formaldehyde crosslink after washing; high values mean tight binding
# Details in all cases: protein: recombinant; tags: N-terminal GST; dsDNA, one strand shown
# [1] = target: T1, ELK1 (Homo sapiens, UniProt P19419 1-428)
# T1 sequence: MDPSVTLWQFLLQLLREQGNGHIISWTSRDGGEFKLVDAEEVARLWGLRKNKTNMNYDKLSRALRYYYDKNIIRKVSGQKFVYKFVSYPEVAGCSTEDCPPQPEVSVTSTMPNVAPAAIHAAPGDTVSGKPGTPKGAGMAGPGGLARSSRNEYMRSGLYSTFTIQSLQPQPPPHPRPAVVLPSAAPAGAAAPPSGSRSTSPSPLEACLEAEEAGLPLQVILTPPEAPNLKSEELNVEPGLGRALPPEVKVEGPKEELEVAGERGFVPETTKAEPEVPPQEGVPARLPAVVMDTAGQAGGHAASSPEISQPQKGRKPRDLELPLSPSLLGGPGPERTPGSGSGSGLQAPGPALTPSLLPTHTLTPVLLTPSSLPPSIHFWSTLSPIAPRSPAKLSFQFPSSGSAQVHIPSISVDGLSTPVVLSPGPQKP
# Summary of the method: (§1)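 After expression in yeast as GST fusions, human transcription factors were bound to glutathione beads, DNA-barcoded and mixed with a tag-only sample. The pools were incubated with 200 nmole of a 16-mer random double-stranded DNA library in Tris/NaCl/DTT/glycerol buffer (30 min, room temperature), washed and crosslinked with 0.1% formaldehyde. Proximity ligation with BsaI/T4 ligase ran for 1 h at 37 °C, before PCR amplification and sequencing on an Illumina NextSeq500. Binding signal is a hexamer's read frequency for a factor divided by its frequency for the tag-only sample.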
# [2] = target: T2, GABPA (Homo sapiens, UniProt Q06546 1-454)
# T2 sequence: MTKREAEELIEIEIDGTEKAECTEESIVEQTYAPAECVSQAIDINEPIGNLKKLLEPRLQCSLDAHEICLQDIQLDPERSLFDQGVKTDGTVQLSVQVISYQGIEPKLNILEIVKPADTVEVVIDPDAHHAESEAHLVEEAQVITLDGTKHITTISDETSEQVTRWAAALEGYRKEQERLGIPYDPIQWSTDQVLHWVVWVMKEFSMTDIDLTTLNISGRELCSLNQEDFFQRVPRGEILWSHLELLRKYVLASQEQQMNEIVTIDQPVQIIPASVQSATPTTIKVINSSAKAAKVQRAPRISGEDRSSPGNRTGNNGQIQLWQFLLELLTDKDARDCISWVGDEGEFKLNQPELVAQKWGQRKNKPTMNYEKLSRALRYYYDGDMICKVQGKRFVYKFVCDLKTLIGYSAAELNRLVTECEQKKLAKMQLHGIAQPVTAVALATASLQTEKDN
# Summary of the method: as §1
# [3] = target: T3, ERG (Homo sapiens, UniProt P11308 1-479)
# T3 sequence: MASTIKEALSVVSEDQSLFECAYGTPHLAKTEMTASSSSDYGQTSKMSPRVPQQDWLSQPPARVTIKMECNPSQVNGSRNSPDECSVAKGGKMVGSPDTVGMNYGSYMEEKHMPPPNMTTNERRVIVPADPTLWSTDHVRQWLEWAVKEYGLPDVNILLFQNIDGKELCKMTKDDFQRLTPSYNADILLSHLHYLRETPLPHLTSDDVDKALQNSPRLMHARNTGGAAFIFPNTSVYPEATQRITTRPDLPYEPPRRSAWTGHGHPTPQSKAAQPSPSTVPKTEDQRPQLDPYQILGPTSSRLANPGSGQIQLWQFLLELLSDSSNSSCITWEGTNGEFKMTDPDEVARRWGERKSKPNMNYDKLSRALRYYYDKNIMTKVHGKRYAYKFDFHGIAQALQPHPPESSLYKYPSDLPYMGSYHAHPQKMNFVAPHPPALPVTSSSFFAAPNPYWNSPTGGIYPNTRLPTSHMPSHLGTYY
# Summary of the method: as §1
# [4] = target: ELF1 (Homo sapiens, UniProt P32519 1-619)
# Summary of the method: as §1
# [5] = target: T4, EHF (Homo sapiens, UniProt Q9NZC4 1-300)
# T4 sequence: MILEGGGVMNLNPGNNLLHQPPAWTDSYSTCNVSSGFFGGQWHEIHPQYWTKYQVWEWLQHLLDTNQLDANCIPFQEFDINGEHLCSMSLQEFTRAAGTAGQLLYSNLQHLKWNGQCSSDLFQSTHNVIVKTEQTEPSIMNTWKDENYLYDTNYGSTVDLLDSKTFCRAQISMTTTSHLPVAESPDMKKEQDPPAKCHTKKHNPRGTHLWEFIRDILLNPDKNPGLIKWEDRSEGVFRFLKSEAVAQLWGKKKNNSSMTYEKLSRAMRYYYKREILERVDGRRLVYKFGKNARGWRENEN
# Summary of the method: as §1
# [6] = target: T5, ELK3 (Homo sapiens, UniProt P41970 1-407)
# T5 sequence: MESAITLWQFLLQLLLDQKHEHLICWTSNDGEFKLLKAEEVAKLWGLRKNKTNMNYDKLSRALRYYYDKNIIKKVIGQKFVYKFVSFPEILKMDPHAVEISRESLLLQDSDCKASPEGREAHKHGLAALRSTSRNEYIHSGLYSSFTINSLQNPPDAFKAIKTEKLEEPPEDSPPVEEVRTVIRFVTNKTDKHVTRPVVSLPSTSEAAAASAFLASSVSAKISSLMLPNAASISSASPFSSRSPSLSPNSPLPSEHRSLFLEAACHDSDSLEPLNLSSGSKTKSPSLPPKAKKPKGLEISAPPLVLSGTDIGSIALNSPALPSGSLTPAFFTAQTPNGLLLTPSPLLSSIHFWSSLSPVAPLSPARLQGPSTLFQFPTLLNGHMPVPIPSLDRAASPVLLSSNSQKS
# Summary of the method: as §1
# [7] = target: ETV5 (Homo sapiens, UniProt P41161 1-510)
# Summary of the method: as §1
# [8] = target: T6, SPIC (Homo sapiens, UniProt Q8N5J4 1-248)
# T6 sequence: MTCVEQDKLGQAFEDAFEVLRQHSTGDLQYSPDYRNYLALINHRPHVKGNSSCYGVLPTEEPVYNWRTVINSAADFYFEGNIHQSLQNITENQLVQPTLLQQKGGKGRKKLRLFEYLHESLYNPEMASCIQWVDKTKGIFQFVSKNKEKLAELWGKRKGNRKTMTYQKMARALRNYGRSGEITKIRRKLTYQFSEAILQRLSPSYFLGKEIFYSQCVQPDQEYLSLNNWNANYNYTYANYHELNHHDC
# Summary of the method: as §1
# [9] = target: ELF4 (Homo sapiens, UniProt Q99607 1-663)
# Summary of the method: as §1
# Sequence of ELF1 (P32519 whole entry): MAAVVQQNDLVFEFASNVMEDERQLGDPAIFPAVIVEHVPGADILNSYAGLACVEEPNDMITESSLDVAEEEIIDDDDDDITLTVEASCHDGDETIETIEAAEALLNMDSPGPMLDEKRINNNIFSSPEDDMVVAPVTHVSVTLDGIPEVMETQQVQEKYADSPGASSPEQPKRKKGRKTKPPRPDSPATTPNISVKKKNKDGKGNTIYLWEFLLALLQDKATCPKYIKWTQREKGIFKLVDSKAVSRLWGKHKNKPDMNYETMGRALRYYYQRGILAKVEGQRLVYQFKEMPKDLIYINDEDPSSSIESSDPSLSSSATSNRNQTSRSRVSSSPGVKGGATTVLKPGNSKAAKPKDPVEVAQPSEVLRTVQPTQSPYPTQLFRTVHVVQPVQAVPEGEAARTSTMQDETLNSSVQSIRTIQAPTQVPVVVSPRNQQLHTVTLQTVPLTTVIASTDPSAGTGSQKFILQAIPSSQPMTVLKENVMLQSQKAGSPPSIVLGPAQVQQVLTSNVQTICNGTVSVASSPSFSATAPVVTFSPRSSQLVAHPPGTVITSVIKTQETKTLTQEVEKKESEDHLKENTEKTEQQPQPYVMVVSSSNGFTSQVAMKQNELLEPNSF
# Sequence of ELF4 (Q99607 whole entry): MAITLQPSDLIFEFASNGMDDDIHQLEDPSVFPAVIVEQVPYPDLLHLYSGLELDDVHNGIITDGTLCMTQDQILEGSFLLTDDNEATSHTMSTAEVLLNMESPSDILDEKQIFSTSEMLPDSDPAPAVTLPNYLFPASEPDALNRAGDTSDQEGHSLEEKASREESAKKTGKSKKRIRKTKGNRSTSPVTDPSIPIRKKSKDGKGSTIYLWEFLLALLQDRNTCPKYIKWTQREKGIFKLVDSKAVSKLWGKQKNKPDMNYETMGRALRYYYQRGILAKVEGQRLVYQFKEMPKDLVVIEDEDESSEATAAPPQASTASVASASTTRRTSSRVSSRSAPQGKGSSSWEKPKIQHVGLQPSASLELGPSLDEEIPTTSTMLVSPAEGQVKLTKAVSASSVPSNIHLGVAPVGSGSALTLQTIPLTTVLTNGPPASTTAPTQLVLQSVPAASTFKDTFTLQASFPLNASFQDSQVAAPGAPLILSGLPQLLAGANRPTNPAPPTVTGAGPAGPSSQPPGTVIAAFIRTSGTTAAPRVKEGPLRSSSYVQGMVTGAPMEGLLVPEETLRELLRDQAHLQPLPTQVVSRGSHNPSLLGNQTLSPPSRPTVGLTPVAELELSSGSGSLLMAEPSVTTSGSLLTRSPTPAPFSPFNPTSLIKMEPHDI
# Sequence of ETV5 (P41161 whole entry): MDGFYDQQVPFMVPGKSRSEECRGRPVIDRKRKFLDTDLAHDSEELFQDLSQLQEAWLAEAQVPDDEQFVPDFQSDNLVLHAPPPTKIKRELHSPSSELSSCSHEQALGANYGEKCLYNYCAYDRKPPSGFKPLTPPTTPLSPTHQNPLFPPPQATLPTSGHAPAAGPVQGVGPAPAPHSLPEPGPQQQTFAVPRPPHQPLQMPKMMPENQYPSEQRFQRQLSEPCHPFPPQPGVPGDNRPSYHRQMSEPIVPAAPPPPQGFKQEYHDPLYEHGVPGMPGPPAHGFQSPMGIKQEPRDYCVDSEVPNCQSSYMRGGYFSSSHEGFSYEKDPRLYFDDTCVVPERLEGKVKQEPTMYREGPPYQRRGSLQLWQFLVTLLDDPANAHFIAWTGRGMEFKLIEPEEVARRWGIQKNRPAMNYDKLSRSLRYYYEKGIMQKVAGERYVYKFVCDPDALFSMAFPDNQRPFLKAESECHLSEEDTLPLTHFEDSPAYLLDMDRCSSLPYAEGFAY
sequence,measurement,setting,value
GTGCAT,binding signal,[1],"1.05 fold enrichment (6-mer frequency, TF over GST control)"
same,binding signal,[2],"1.1 fold enrichment (6-mer frequency, TF over GST control)"
same,binding signal,[3],"1.06 fold enrichment (6-mer frequency, TF over GST control)"
same,binding signal,[4],"1.01 fold enrichment (6-mer frequency, TF over GST control)"
same,binding signal,[5],"1.07 fold enrichment (6-mer frequency, TF over GST control)"
same,binding signal,[6],"1.16 fold enrichment (6-mer frequency, TF over GST control)"
same,binding signal,[7],"1.13 fold enrichment (6-mer frequency, TF over GST control)"
same,binding signal,[8],"1.28 fold enrichment (6-mer frequency, TF over GST control)"
same,binding signal,[9],"1.08 fold enrichment (6-mer frequency, TF over GST control)"
